Assay results taken from PubChem BioAssay (NCATS).
Several values for one entry are separate records, joined by “and”; a condition that tells them apart may be missing. Equal entries are not always repeated. Inconclusive results are not listed. Values without a mark were called inactive. Activity calls are given as the source filed them. The call rests on the fitted dose curve; in most records, active means well fitted curve in the direction sought with a large enough effect; inconclusive means small, poorly fitted or top-dose-only effect, or another doubt; inactive means no such curve, though single readings can be large; an effect the other way counts as inactive or inconclusive.

experiment: Viability qHTS for spleen associated tyrosine kinase inhibitor (SYKi) drug resistant MV4-11 cells (AID 1963824); conditions: SYKi-resistant MV4-11 viability, CellTiter-Glo, 72 h; series mostly up to 45 µM; further: nearly all actives have a fitted effect of over 35% in size
How it was run: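 SYK inhibitor-resistant MV4-11 AML cells, 500 per well, added to predispensed compounds and incubated 72 hr at 37 C, 5% CO2. Viability measured by CellTiter-Glo luminescence after 10 min at room temperature.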
Potency means the concentration at half of the fitted maximal effect.

SMILES	Potency	viability, % of control
C[C@]12CCC3[C@@H](CC[C@H]4NC(=O)C=C[C@]34C)[C@@H]1CC[C@@H]2C(=O)Nc1cc(C(F)(F)F)ccc1C(F)(F)F (stereo not given in full)	9.34 µM (active)	
COc1cc(C(=O)O)ccc1NC(=O)[C@@H]1N[C@@H](CC(C)(C)C)[C@](C#N)(c2ccc(Cl)cc2F)[C@H]1c1cccc(Cl)c1F	5.25 µM (active)	
O=C(O)C[C@H](O)C[C@H](O)/C=C/c1c(C2CC2)nc2ccccc2c1-c1ccc(F)cc1	164 nM (active) and 235 nM (active)	
NS(=O)(=O)c1cc2c(cc1C(F)(F)F)NC(Cc1ccccc1)NS2(=O)=O (stereo not given)	inactive	
O=C(/C=C/c1cccc(S(=O)(=O)Nc2ccccc2)c1)NO	282 nM (active) and 332 nM (active)	
COc1ccc(CNc2nc(N(CCO)CCO)nc3c2ncn3C(C)C)cc1	5.8 µM (active)	
Cc1cc(O)cc2c1[C@]1(C)CC[C@H]3C(C)(C)CCC[C@]3(C)[C@H]1C2		59.2% [at 4.97 µM]
OCCn1cc(-c2ccc3c(c2)CC/C3=N\O)c(-c2ccncc2)n1	18.6 µM (active)	
NC(=O)/C(=C/n1cnc(-c2cc(C(F)(F)F)cc(C(F)(F)F)c2)n1)c1cncnc1	0.235 µM (active)	
Cc1[nH]c(/C=C2\C(=O)Nc3ccc(S(=O)(=O)N(C)c4cccc(Cl)c4)cc32)c(C)c1C(=O)N1CCN(C)CC1	1.46 µM (active) and 2.09 µM (active)	

experiment: Cellular viability qHTS for adrenocortical cancer (ACC) cell line SW-13 (AID 1963989); conditions: SW-13 ACC cells viability, CellTiter-Glo, 48 h; activity (max response): stronger effect = lower value; further: nearly all actives have a fitted effect of over 65% in size;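 on activity (max response): cells grown in serum-free medium with ITS supplement; on the % scale 0 is the no-effect control and ±100 the full control effect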
How it was run: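 SW-13 cells in ITS-supplemented serum-free DMEM were plated overnight, then exposed for 48 h at 37C to compound titrations (up to 46 uM final). Viability was read by CellTiter-Glo luminescence; four-parameter logistic fits gave IC50 and efficacy.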

SMILES	activity (max response)	Potency
CC(O)C(=O)O (stereo not given)	6.49%	
CC(C)(C(=O)O)c1ccc(C(O)CCCN2CCC(C(O)(c3ccccc3)c3ccccc3)CC2)cc1 (stereo not given)	-2.55%	
O=C1NC(=O)/C(=C/c2ccc3nccc(-c4ccncc4)c3c2)S1		1 µM (active)
OCCN1CCN(CCCN2c3ccccc3Sc3ccc(Cl)cc32)CC1		6.51 µM (active)
O=S(=O)(NCCNC/C=C/c1ccc(Br)cc1)c1cccc2cnccc12		31.6 µM (active)
CC[C@@]1(O)C(=O)OCc2c1cc1n(c2=O)Cc2c-1nc1ccccc1c2/C=N/OC(C)(C)C		0.013 µM (active)
C[C@@H](Oc1cc(C(=O)Nc2ccc(C(=O)N3CCN(C)CC3)cc2)nnc1N)c1c(Cl)ccc(F)c1Cl		17.8 µM (active)
CC(C)C[C@H](NC(=O)[C@H](Cc1ccccc1)NC(=O)OCc1ccccc1)C(=O)C=O	-18.6%	
CN(C)CCOc1ccc(-c2nc(-c3ccc4c(c3)CC/C4=N\O)c(-c3ccncc3)[nH]2)cc1		31.6 µM (active)
COc1cccc2c1C(=O)c1c(O)c3c(c(O)c1C2=O)C[C@@](O)(C(=O)CO)C[C@@H]3O[C@H]1C[C@H](N)[C@H](O)[C@H](C)O1		2.31 µM (active) and 891 nM (active)
CCCCCCCCCCCCCCCC[N+](C)(C)CC		5.17 µM (active)
CCCCC(CC)CNC(=O)CC(C)OC(=O)CCC(=O)O (stereo not given)	-6.84%	
O=C1OC(COc2ccccc2[N+](=O)[O-])CC1Cc1ccccc1 (stereo not given)	-13.4%	
CN(C)C(N)=NC(=N)N	1.52%	
COc1cc(C(N)=O)ccc1NC(=O)[C@@H]1N[C@@H](CC(C)(C)C)[C@@]2(C(=O)Nc3cc(Cl)ccc32)[C@H]1c1cccc(Cl)c1F		15.8 µM (active)
CC(=O)O/N=C1\C(=O)N(Cc2cc(Cl)ccc2Cl)c2ccc(Cl)cc21	-2.12%	
CCOC(=O)[C@H](CCc1ccccc1)N[C@@H](C)C(=O)N1[C@H](C(=O)O)C[C@@H]2CCC[C@@H]21	3.72% and 7.5%	
CSc1ccc2c(c1)N(CCC1CCCCN1C)c1ccccc1S2 (stereo not given)		16.4 µM (active)
NC(=O)NNc1ccccc1	-10.9%	
CN(C)c1cc(NC(=O)CNC(C)(C)C)c(O)c2c1C[C@H]1C[C@H]3[C@H](N(C)C)C(=O)C(C(N)=O)=C(O)[C@]3(O)C(=O)C1=C2O	-8.31%	

SMILES	activity (max response)	Potency
CCC1(c2cnc[nH]2)Cc2ccccc2C1	-4.6%	
CC(=O)Oc1cccc(O)c1	7.39%	
Nc1ccc(C(=O)NCC(=O)O)cc1	-9.96%	
C[C@]12CC[C@@H]3c4ccc(O)cc4CC[C@H]3[C@@H]1CC[C@@H]2OC(=O)CCC1CCCC1	5.6%	
Cc1cc2c(C(C)C)c(O)c(O)c(C=O)c2c(O)c1-c1c(C)cc2c(C(C)C)c(O)c(O)c(C=O)c2c1O		10 µM (active)
Cc1cc(OCCCc2c3n(c4c(-c5c(C)nn(C)c5C)c(Cl)ccc24)[C@H](C)CN(c2cn(C)c4ccc(C(=O)O)cc24)C3=O)cc(C)c1Cl		2 µM (active)
O=C(/C=C/c1ccc(/C=C/C(=O)Nc2ccc(C3=NCCN3)cc2)cc1)Nc1ccc(C2=NCCN2)cc1	-13%	
O=C1[C@H](CC[C@H](O)c2ccc(F)cc2)[C@@H](c2ccc(O)cc2)N1c1ccc(F)cc1	-3.67% and -14.5%	
c1cn2cc(-c3ccc4cn[nH]c4c3)nc(Nc3ccc(N4CCOCC4)cc3)c2n1	2.68%	
C[C@@H]1C[C@H]2[C@@H]3C[C@H](F)C4=CC(=O)C=C[C@]4(C)[C@@]3(F)[C@@H](O)C[C@]2(C)[C@@]1(O)C(=O)CO	-1.7%	
C[C@]12CCC3[C@@H](CC[C@H]4NC(=O)C=C[C@]34C)[C@@H]1CC[C@@H]2C(=O)Nc1cc(C(F)(F)F)ccc1C(F)(F)F (stereo not given in full)	-0.361%	
COc1cc(C(=O)O)ccc1NC(=O)[C@@H]1N[C@@H](CC(C)(C)C)[C@](C#N)(c2ccc(Cl)cc2F)[C@H]1c1cccc(Cl)c1F	1.9%	
O=C(O)C[C@H](O)C[C@H](O)/C=C/c1c(C2CC2)nc2ccccc2c1-c1ccc(F)cc1		3.16 µM (active)
NS(=O)(=O)c1cc2c(cc1C(F)(F)F)NC(Cc1ccccc1)NS2(=O)=O (stereo not given)	1.49%	
O=C(/C=C/c1cccc(S(=O)(=O)Nc2ccccc2)c1)NO		3.55 µM (active)
COc1ccc(CNc2nc(N(CCO)CCO)nc3c2ncn3C(C)C)cc1		8.91 µM (active)
Cc1cc(O)cc2c1[C@]1(C)CC[C@H]3C(C)(C)CCC[C@]3(C)[C@H]1C2	-14%	
OCCn1cc(-c2ccc3c(c2)CC/C3=N\O)c(-c2ccncc2)n1	-9.16%	
NC(=O)/C(=C/n1cnc(-c2cc(C(F)(F)F)cc(C(F)(F)F)c2)n1)c1cncnc1		3.98 µM (active)
Cc1[nH]c(/C=C2\C(=O)Nc3ccc(S(=O)(=O)N(C)c4cccc(Cl)c4)cc32)c(C)c1C(=O)N1CCN(C)CC1		17.8 µM (active)
